Test results: PubChem BioAssay (NCI)
This is part of a sample that, as a whole, favours compounds with a hit. Of some 83,000 tested, about 20% had one in any assay.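 Single-dose data. Exposure time 48 hours. Values below 10 considered active.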 Active and inactive are the calls of the source.

Legend:
Test in all cases: NCI-60 one-dose screen, 48 h (100 = growth as untreated, 0 = no growth, -100 = all killed)
Settings in all cases: 10 µM unless noted
DU-145 prostate = system: DU-145 prostate
K-562 leukemia = system: K-562 leukemia
MALME-3M melanoma = system: MALME-3M melanoma
MDA-MB-231 breast = system: MDA-MB-231 breast
SF-268 CNS = system: SF-268 CNS
SF-295 CNS = system: SF-295 CNS
SF-539 CNS = system: SF-539 CNS
UACC-257 melanoma = system: UACC-257 melanoma
M14 melanoma = system: M14 melanoma
HCT-15 colon = system: HCT-15 colon
HT29 colon = system: HT29 colon
SNB-75 CNS = system: SNB-75 CNS
SNB-19 CNS = system: SNB-19 CNS
U251 CNS = system: U251 CNS
PC-3 prostate = system: PC-3 prostate
SK-MEL-5 melanoma = system: SK-MEL-5 melanoma
LOX IMVI melanoma = system: LOX IMVI melanoma
SK-MEL-28 melanoma = system: SK-MEL-28 melanoma
UACC-62 melanoma = system: UACC-62 melanoma

Measured: growth

CC[C@H](C)[C@@H]1NC(=O)[C@H](Cc2ccc(O)cc2)N(C)C(=O)[C@H](Cc2ccccc2)NC(=O)CN(C)C(=O)[C@@H]2CCCN2C(=O)[C@@H](Cc2ccccc2)N(C)C(=O)[C@H](CC(C)C)NC1=O
active: DU-145 prostate 0.387% | K-562 leukemia 6.28% | MALME-3M melanoma -25.5% | MDA-MB-231 breast -12.6% | SF-268 CNS -5.16% | SF-295 CNS -23.5% | SF-539 CNS -24.8% | UACC-257 melanoma -0.97% | M14 melanoma -69.4% | HT29 colon 4.78% | SNB-75 CNS -11.6% | SNB-19 CNS -8.3% | U251 CNS 6.02% | PC-3 prostate 2.42% | SK-MEL-5 melanoma -67.2% | LOX IMVI melanoma -18.6% | SK-MEL-28 melanoma -43.8%
inactive: HCT-15 colon 41.5%

CC(=O)O[C@H]1CC[C@@]2(C)[C@@H](CC[C@@H]3[C@@H]2CC[C@@]2(C)[C@H]3CC[C@]2(O)C(C)=O)C1
inactive: DU-145 prostate 115% | K-562 leukemia 100% | MALME-3M melanoma 99.5% | MDA-MB-231 breast 100% | SF-268 CNS 106% | SF-295 CNS 94.4% | SF-539 CNS 100% | UACC-257 melanoma 109% | M14 melanoma 99.3% | HCT-15 colon 102% | HT29 colon 107% | SNB-75 CNS 94.9% | SNB-19 CNS 102% | U251 CNS 94% | PC-3 prostate 95.7% | SK-MEL-5 melanoma 94% | UACC-62 melanoma 91% | LOX IMVI melanoma 99.2% | SK-MEL-28 melanoma 103%

Cc1ccc(C2CC(c3cccc(Nc4ccncc4)c3)=NN2c2ccc(Cl)cc2)cc1 (configuration not stated)
active: DU-145 prostate -93.3% | K-562 leukemia -18.8% | MALME-3M melanoma -86% | MDA-MB-231 breast -86% | SF-268 CNS -72% | SF-295 CNS -85.6% | SF-539 CNS -96.2% | UACC-257 melanoma -35.1% | M14 melanoma -57.3% | HCT-15 colon -88.2% | HT29 colon -58% | SNB-75 CNS -89.9% | SNB-19 CNS -90.2% | U251 CNS -52.2% | PC-3 prostate -83.4% | SK-MEL-5 melanoma -93% | UACC-62 melanoma -98.3% | LOX IMVI melanoma -96.5% | SK-MEL-28 melanoma -97.7%

c1cnc2nc3c(cc2c1)oc1ccccc13
inactive: DU-145 prostate 103% | K-562 leukemia 92.4% | MALME-3M melanoma 109% | MDA-MB-231 breast 86.3% | SF-268 CNS 97.1% | SF-295 CNS 96.7% | SF-539 CNS 93.2% | UACC-257 melanoma 116% | M14 melanoma 105% | HCT-15 colon 101% | HT29 colon 105% | SNB-75 CNS 76.6% | SNB-19 CNS 92% | U251 CNS 97% | PC-3 prostate 104% | SK-MEL-5 melanoma 91.2% | UACC-62 melanoma 87.1% | LOX IMVI melanoma 97.7% | SK-MEL-28 melanoma 111%

CCOC(=O)C1CC(=O)c2cc(OC)c(OC)cc2C1 (configuration not stated)
inactive: DU-145 prostate 111% | K-562 leukemia 88% | MALME-3M melanoma 132% | MDA-MB-231 breast 110% | SF-268 CNS 102% | SF-295 CNS 98.1% | SF-539 CNS 100% | UACC-257 melanoma 87.7% | M14 melanoma 87.8% | HCT-15 colon 100% | HT29 colon 88.6% | SNB-75 CNS 91.7% | SNB-19 CNS 100% | U251 CNS 103% | PC-3 prostate 86.4% | SK-MEL-5 melanoma 109% | UACC-62 melanoma 88.5% | LOX IMVI melanoma 104% | SK-MEL-28 melanoma 119%

C[C@]12CCc3nc(Nc4cccc(O)c4)sc3C1=CC[C@@H]1[C@@H]2CC[C@]2(C)/C(=N\NC(N)=S)CC[C@@H]12
inactive: MALME-3M melanoma 39% | MDA-MB-231 breast 26.2% | SF-268 CNS 37.6% | UACC-257 melanoma 74% | M14 melanoma 31.1% | SNB-19 CNS 57.9% | U251 CNS 11.9% | PC-3 prostate 20.1% | SK-MEL-5 melanoma 36.7%
active: DU-145 prostate 8.45% | K-562 leukemia 3.19% | SF-295 CNS -34% | SF-539 CNS -48% | HCT-15 colon -29% | HT29 colon 3.21% | SNB-75 CNS 1.36% | LOX IMVI melanoma -73.8% | SK-MEL-28 melanoma 9.46%

CCN(CC)CCCC(C)Nc1c2c(nc3ccc(OC)cc13)CCCC2 (configuration not stated)
inactive: DU-145 prostate 111% | K-562 leukemia 79.9% | MALME-3M melanoma 118% | MDA-MB-231 breast 79.8% | SF-268 CNS 86.2% | SF-295 CNS 78% | SF-539 CNS 89.8% | UACC-257 melanoma 112% | M14 melanoma 100% | HCT-15 colon 100% | HT29 colon 79.4% | SNB-75 CNS 72.8% | SNB-19 CNS 100% | U251 CNS 105% | PC-3 prostate 98.6% | SK-MEL-5 melanoma 105% | UACC-62 melanoma 103% | LOX IMVI melanoma 87.5% | SK-MEL-28 melanoma 101%

COc1ccccc1/C=N/NC1=NC2C(N1)N(C)C(=O)N2C (configuration not stated)
inactive: DU-145 prostate 112% | K-562 leukemia 99.5% | MALME-3M melanoma 93.6% | MDA-MB-231 breast 99.8% | SF-268 CNS 101% | SF-295 CNS 104% | SF-539 CNS 97.6% | UACC-257 melanoma 98.3% | M14 melanoma 99.7% | HCT-15 colon 104% | HT29 colon 111% | SNB-75 CNS 83.4% | SNB-19 CNS 104% | U251 CNS 99.2% | PC-3 prostate 95.4% | SK-MEL-5 melanoma 100% | UACC-62 melanoma 100% | LOX IMVI melanoma 99.5% | SK-MEL-28 melanoma 103%

Cc1cc(C)c(C=O)c(C)c1
inactive: DU-145 prostate 117% | K-562 leukemia 100% | MALME-3M melanoma 114% | MDA-MB-231 breast 112% | SF-268 CNS 104% | SF-295 CNS 101% | SF-539 CNS 106% | UACC-257 melanoma 74.5% | M14 melanoma 84.3% | HCT-15 colon 107% | HT29 colon 98.8% | SNB-75 CNS 83% | SNB-19 CNS 102% | U251 CNS 101% | PC-3 prostate 79.9% | SK-MEL-5 melanoma 99.8% | UACC-62 melanoma 108% | LOX IMVI melanoma 96.8% | SK-MEL-28 melanoma 110%

COc1ccc(C(=O)c2cc3c(N)c(C(=O)Nc4cccc(OC)c4)sc3nc2C)cc1
inactive: DU-145 prostate 16.2% | MALME-3M melanoma 55.6% | MDA-MB-231 breast 15.5% | SF-268 CNS 39% | SF-295 CNS 24.2% | UACC-257 melanoma 71.3% | M14 melanoma 13.1% | HCT-15 colon 16% | SNB-19 CNS 40.2% | U251 CNS 15.1% | PC-3 prostate 28.7% | SK-MEL-5 melanoma 15.3% | UACC-62 melanoma 44.5% | LOX IMVI melanoma 36.6% | SK-MEL-28 melanoma 56.7%
active: K-562 leukemia 8.3% | SF-539 CNS -16.3% | HT29 colon 1.18% | SNB-75 CNS -10.6%

COc1ccc(C2CC(c3cccc(Nc4ccncc4)c3)=NN2c2ccccc2)cc1 (configuration not stated)
active: K-562 leukemia 1.17% | MALME-3M melanoma -70% | UACC-257 melanoma -35.6% | M14 melanoma -46% | HCT-15 colon -22.9% | HT29 colon -3.3% | U251 CNS 8.79% | SK-MEL-28 melanoma -88.3%
inactive: DU-145 prostate 42.2% | MDA-MB-231 breast 62.5% | SF-268 CNS 72.2% | SF-295 CNS 64% | SF-539 CNS 59.7% | SNB-75 CNS 65.3% | SNB-19 CNS 84.3% | PC-3 prostate 37.3% | SK-MEL-5 melanoma 49.2% | UACC-62 melanoma 97% | LOX IMVI melanoma 28.5%

Fc1ccc(C2CC(c3cccc(Nc4ccncc4)c3)=NN2c2ccc(Cl)cc2)cc1 (configuration not stated)
active: K-562 leukemia 1.22% | HCT-15 colon 3.49% | HT29 colon 2.11% | U251 CNS 8.99% | LOX IMVI melanoma -67.1%
inactive: DU-145 prostate 52% | MALME-3M melanoma 33.1% | MDA-MB-231 breast 60.7% | SF-268 CNS 77.9% | SF-295 CNS 66.5% | SF-539 CNS 84.1% | UACC-257 melanoma 80.8% | M14 melanoma 101% | SNB-75 CNS 78.4% | SNB-19 CNS 87.5% | PC-3 prostate 49.4% | SK-MEL-5 melanoma 82.8% | UACC-62 melanoma 99.6% | SK-MEL-28 melanoma 53.4%

COc1cc(C2CC(c3cccc(Nc4ccncc4)c3)=NN2c2cc(Cl)cc(Cl)c2)cc(OC)c1OC (configuration not stated)
active: DU-145 prostate -18.1% | K-562 leukemia -1.05% | MALME-3M melanoma -77.9% | SF-295 CNS 1.81% | UACC-257 melanoma 1.77% | HCT-15 colon -40.4% | HT29 colon -28% | U251 CNS -51.1% | PC-3 prostate -36.1% | SK-MEL-5 melanoma 2.57% | LOX IMVI melanoma -90.9% | SK-MEL-28 melanoma -78.5%
inactive: MDA-MB-231 breast 19.8% | SF-268 CNS 42.4% | SF-539 CNS 70% | M14 melanoma 96.2% | SNB-75 CNS 25.9% | SNB-19 CNS 50.7% | UACC-62 melanoma 94.5%

COc1ccc(-c2nc3sccn3c2/C=C/C(=O)c2cc(OC)c(OC)c(OC)c2)cc1
active: SK-MEL-5 melanoma -10.9%
inactive: DU-145 prostate 75.7% | K-562 leukemia 44.2% | MALME-3M melanoma 53.3% | MDA-MB-231 breast 52.8% | SF-268 CNS 67.4% | SF-295 CNS 54.6% | SF-539 CNS 53% | UACC-257 melanoma 69.1% | M14 melanoma 63.6% | HCT-15 colon 40.2% | HT29 colon 46.9% | SNB-75 CNS 37.2% | SNB-19 CNS 59.9% | U251 CNS 43.1% | PC-3 prostate 32.2% | UACC-62 melanoma 46.6% | LOX IMVI melanoma 41.4% | SK-MEL-28 melanoma 84.2%

COc1ccc(C2CC(c3cccc(Nc4ccncc4)c3)=NN2c2cc(Cl)cc(Cl)c2)cc1 (configuration not stated)
active: K-562 leukemia 0.631% | MALME-3M melanoma -40.6% | HCT-15 colon -67.5% | HT29 colon -17.5% | U251 CNS -34.4% | LOX IMVI melanoma -52.7% | SK-MEL-28 melanoma -49.3%
inactive: DU-145 prostate 13.3% | MDA-MB-231 breast 44.7% | SF-268 CNS 66.3% | SF-295 CNS 72.4% | SF-539 CNS 78% | UACC-257 melanoma 62% | M14 melanoma 97% | SNB-75 CNS 65.9% | SNB-19 CNS 91% | PC-3 prostate 33.8% | SK-MEL-5 melanoma 67.5% | UACC-62 melanoma 99.6%

COc1ccc(-c2cnc(N)nc2-c2ccc(OC)cc2O)cc1
inactive: DU-145 prostate 99.2% | K-562 leukemia 80.4% | MALME-3M melanoma 126% | MDA-MB-231 breast 99.4% | SF-268 CNS 107% | SF-295 CNS 101% | SF-539 CNS 88.1% | UACC-257 melanoma 112% | M14 melanoma 109% | HCT-15 colon 101% | HT29 colon 85.6% | SNB-75 CNS 91.5% | SNB-19 CNS 99.6% | U251 CNS 92.2% | PC-3 prostate 92% | SK-MEL-5 melanoma 104% | UACC-62 melanoma 93.4% | LOX IMVI melanoma 86.1% | SK-MEL-28 melanoma 104%
